# LRH-1 inv ag: NR5A2 inverse agonism in reporter assay; O00482; HEK293T StAR-luciferase reporter, LRH-1 transfected, 24 h; inhibition, % at 3.6 µM; hit rate 0.13% among 360,000; AID 602396;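 active = inhibition above the mean inhibition of all tested compounds plus 3 SD, cut at about 73% in these data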
# NCOA1 inh: human NCOA1 inhibition; HEK293 GAL4-SRC1 luciferase reporter, luminescence; inhibition, % at 3.6 µM; hit rate 0.12% among 360,000; AID 588354;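 active = inhibition above the campaign mean plus 3 SD, with each screening campaign given its own cutoff, cut at about 60% in these data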
# LGR2 antag: blocks bursicon-induced cAMP signaling via Drosophila LGR2; AID 720647; HEK293 LGR2, CRE-luciferase, bursicon-stimulated, 4 h; hit rate 0.35% among 380,000; inhibition, % at 9.99 µM;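 active = drop in luminescence signal, shown as inhibition above about 50% in the replicate tests, limit read from the data, passing the limit was not always enough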;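 note: agonist challenge used bursicon conditioned medium at about half maximal strength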
# NCOA2 inhibitor: human SRC2 (NCOA2) inhibition; HEK293 GAL4-SRC2 luciferase reporter, luminescence; hit rate 0.17% among 370,000; inhibition, % at 9 µM; Q15596; AID 651957;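 active = inhibition above the mean inhibition of all tested compounds plus 3 SD, set per campaign, cut at about 52% in these data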
# NCOA3 inh: human NCOA3 inhibition; Q9Y6Q9; HEK293 GAL4-SRC3 luciferase reporter, luminescence; inhibition, % at 3.6 µM; hit rate 0.17% among 360,000; AID 588352;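 active = inhibition above a per-campaign cutoff, the mean of all compounds plus 3 SD, cut at about 60% in these data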;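 note: higher means less SRC3-driven luciferase light from the GAL4 reporter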
# Target sequence (Q9Y6Q9 whole entry, looked up, the tested form may be a part): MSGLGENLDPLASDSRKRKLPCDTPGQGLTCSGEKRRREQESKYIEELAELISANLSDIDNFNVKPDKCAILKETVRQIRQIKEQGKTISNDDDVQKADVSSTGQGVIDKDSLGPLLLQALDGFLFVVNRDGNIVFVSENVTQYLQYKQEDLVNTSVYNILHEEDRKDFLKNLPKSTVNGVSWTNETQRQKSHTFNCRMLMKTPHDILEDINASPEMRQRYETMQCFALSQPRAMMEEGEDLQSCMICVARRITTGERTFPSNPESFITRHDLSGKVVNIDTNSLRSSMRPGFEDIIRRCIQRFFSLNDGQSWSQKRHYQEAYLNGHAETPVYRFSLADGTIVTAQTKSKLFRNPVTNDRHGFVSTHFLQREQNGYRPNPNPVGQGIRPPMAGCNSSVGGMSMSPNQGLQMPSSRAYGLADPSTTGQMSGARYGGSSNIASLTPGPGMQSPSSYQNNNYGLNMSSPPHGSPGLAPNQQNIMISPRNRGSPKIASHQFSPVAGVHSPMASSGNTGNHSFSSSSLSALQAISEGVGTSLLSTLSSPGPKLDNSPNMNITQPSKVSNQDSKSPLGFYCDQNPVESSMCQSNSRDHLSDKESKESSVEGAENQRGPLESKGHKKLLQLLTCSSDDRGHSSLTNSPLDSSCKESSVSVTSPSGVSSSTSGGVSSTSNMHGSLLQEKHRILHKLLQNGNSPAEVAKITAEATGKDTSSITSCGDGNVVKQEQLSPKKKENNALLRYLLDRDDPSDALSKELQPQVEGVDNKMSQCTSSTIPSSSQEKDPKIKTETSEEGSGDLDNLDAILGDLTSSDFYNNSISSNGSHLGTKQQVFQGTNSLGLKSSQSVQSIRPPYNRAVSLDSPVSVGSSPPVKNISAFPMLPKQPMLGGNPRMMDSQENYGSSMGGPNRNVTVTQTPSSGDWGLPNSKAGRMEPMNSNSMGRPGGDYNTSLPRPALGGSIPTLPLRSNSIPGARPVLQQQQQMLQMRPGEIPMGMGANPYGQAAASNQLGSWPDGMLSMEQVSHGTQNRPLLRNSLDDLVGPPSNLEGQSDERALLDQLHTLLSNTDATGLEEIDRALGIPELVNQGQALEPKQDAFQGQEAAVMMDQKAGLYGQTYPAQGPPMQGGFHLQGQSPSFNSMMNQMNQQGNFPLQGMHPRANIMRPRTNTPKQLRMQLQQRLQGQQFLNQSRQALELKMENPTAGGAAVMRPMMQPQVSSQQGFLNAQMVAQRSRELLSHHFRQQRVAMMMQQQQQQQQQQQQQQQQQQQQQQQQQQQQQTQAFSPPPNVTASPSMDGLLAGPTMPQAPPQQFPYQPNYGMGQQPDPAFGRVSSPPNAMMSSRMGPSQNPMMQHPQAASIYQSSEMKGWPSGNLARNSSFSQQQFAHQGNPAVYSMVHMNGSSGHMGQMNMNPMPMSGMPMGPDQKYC
# A number is an active result; i = inactive; ? = inconclusive; nt = no result given; ! = not active in a repeat. This is a sample that favours compounds with a hit; in the whole collection about 0.45% have one here.
SMILES,LRH-1 inv ag,NCOA1 inh,LGR2 antag,NCOA2 inhibitor,NCOA3 inh
CC(C)CCCCCCCCCCCCC(=O)NCC(=O)NC1C(O)C(O)C(Nc2ncnc3nc[nH]c23)OC1C(O)CO (stereo unspecified),99,95,nt,nt,93
COc1cc(/C=N/Nc2nc(C)nc3c2cnn3-c2ccccc2)ccc1O,i,i,58,i,i
O=[N+]([O-])c1ccc(N2CCN(Cc3ccccc3)CC2)s1,i,i,i,i,i
COc1cc(C(C[N+](=O)[O-])c2c(N)n(C)c(=O)n(C)c2=O)ccc1O (stereo unspecified),i,i,nt,i,i
Cc1ccc(-c2ccc3c(c2)O[C@H](CN(C)C(=O)C2CCCCC2)[C@@H](C)CN([C@H](C)CO)S3(=O)=O)cc1,nt,nt,i,nt,nt
COc1ccc(/C=C/c2cc(-c3ccc(C)cc3)o[n+]2C)cc1,94,i,i,i,71
C[C@@H]1CCCCO[C@H](CN(C)C(=O)Nc2ccc(F)cc2)[C@@H](C)CN([C@@H](C)CO)C(=O)c2cc(N(C)C)ccc2O1,nt,nt,i,nt,nt
NC(=O)c1sc2nc3c(c(-c4cccs4)c2c1N)CCCCC3,i,69,nt,i,67
COc1cc(/C=N\Nc2nc3ccccc3[nH]2)cc(OC)c1OC,i,i,nt,i,i
Cc1noc(C)c1S(=O)(=O)N(C)C[C@@H]1Oc2ccc(NC(=O)CCCCCC(=O)Nc3ccccc3N)cc2CC(=O)N([C@@H](C)CO)C[C@@H]1C,nt,nt,i,nt,nt
N#C[C@@H]1[C@@H](c2ccc(C#CC3CCCCC3)cc2)[C@H](CO)N1C(=O)c1cccc(F)c1,nt,nt,i,nt,nt
COc1ccc2c3c([nH]c2c1)[C@H](CO)N(Cc1ccccc1OC)CC31CN(S(C)(=O)=O)C1,nt,nt,i,nt,nt
N#C[C@H]1[C@H](c2ccc(C#Cc3ccccc3F)cc2)[C@@H](CO)N1C(=O)C1CCC1,nt,nt,i,nt,nt
CCOc1ccc(-c2cc(CCCC(=O)NCc3ccc(C)cc3)no2)cc1,i,i,i,65,i
N#C[C@H]1[C@H](c2ccc(C#Cc3ccccc3F)cc2)[C@H](CO)N1C(=O)C1CCC1,nt,nt,102,nt,nt
O=C(O)c1ccccc1C(=O)NCCc1ccc(Cl)cc1,i,i,i,i,i
N#C[C@@H]1[C@@H](c2ccc(C#Cc3cccc(F)c3)cc2)[C@H](CO)N1C(=O)C1CC1,nt,nt,i,nt,nt
Cc1cc(C(=O)Nc2ccc(CC(=O)O)cc2)c(C)o1,i,i,i,55,i
CN=c1scc(-c2cccs2)n1/N=C/c1ccccc1O,98,92,100,88,93
COc1ccc(C(=O)NCCN(C)C)c2nc3ccccc3cc12,i,i,i,i,i
O=C(O)c1cccc(COc2ccc(CO)cc2Cl)c1,i,i,100,i,i
O=C(NC1CCCC1)N1CC(=O)N2[C@@H](CO)[C@H](c3ccc(-c4cccc(F)c4)cc3)[C@@H]2C1,nt,nt,i,nt,nt
Cc1ccc(C(=O)Nc2cnc3ccccc3c2)cc1,i,i,nt,72,i
Cc1cc(C(=O)N2CCN(c3ccccc3)CC2)no1,i,i,i,nt,i
O=C(C1CCOCC1)N1[C@H](CO)[C@@H](c2ccccc2)C12CN(Cc1cccnc1)C2,nt,nt,i,nt,nt
SMILES,LRH-1 inv ag,NCOA1 inh,LGR2 antag,NCOA2 inhibitor,NCOA3 inh
Cc1ccc(OCC(=O)N2CCN(c3nnc(-c4ccc(C)cc4)c4ccccc34)CC2)cc1,i,i,nt,i,i
CC(=O)CCSc1ncnc2sc(-c3ccccc3)cc12,i,i,i,i,i
COC(=O)C12OCC34C(CC5C(C)=C(O)C(=O)CC5(C)C3C(O)C1O)OC(=O)C(OC(=O)C=C(C)C)C24 (stereo unspecified),97,96,100,83,94
COc1ccccc1OCC(=O)NNC(=O)C1CCN(c2ncnc3sc(C)c(C)c23)CC1,i,i,i,i,i
Nc1nc(Cl)cc(NCCc2ccc(O)cc2)n1,i,i,i,i,i
O=C(O)c1cccc(COc2ccc3c(c2)CCC3)c1,i,i,101,i,i
CN(C)C(=O)c1cccc(-c2ccc3c(c2)[C@@H]2[C@@H](CCN2C(=O)c2ccccc2F)[C@@H](CO)N3)c1,nt,nt,i,nt,nt
N=c1c2c(n(Cc3cccc(Cl)c3)c3c1CCC3)CCCC2,75,i,i,i,i
C[C@@H]1CN([C@@H](C)CO)S(=O)(=O)c2ccc(-c3ccc(C(=O)N(C)C)cc3)cc2O[C@H]1CN(C)C(=O)C1CC1,nt,nt,i,nt,nt
Cc1ccnc(NC(=O)CCCOc2cc(=O)n(C)c3ccccc23)c1,74,i,i,i,i
COCC(=O)N(C)C[C@H]1Oc2cc(C#CC(C)C)ccc2S(=O)(=O)N([C@@H](C)CO)C[C@H]1C,nt,nt,i,nt,nt
O=C(c1ccncc1)N1CC2(C1)[C@@H](c1ccccc1)[C@@H](CO)N2C(=O)CC1CC1,nt,nt,i,nt,nt
O=C(NCc1cccnc1)/C(=C\c1ccc(-c2cccc(Cl)c2)o1)S(=O)(=O)c1ccccc1,i,i,87,63,82
Cc1ccc(Cl)cc1NC1=C/C(=N\S(=O)(=O)c2cccs2)c2ccccc2C1=O,i,72!,105,i,85!
COc1ccc(S(=O)(=O)N(C)C[C@@H]2Oc3ccc(NC(=O)NC(C)C)cc3C(=O)N([C@H](C)CO)C[C@@H]2C)cc1,nt,nt,i,nt,nt
Cc1ccc(Cl)cc1N1CCN(C(=O)c2cc3c(=O)[nH]c4ccccc4c3n2C)CC1,i,i,64,i,i
N#C[C@H]1[C@H](c2ccccc2C2=CCCCC2)[C@@H](CO)N1S(=O)(=O)c1ccccc1,nt,nt,68,nt,nt
Cc1cc2ncc(-c3cccs3)nc2cc1C,i,i,71,i,i
COc1ccc2c3c([nH]c2c1)[C@@H](CO)N(Cc1nccs1)CC31CCN(C(=O)C2CC2)CC1,nt,nt,i,nt,nt
CCC(=O)Nc1cccc(-c2ccc(N3CCC(C)CC3)nn2)c1,i,i,?,i,i
O=C(/C=C/Nc1ccc(F)cc1F)c1cccs1,i,i,79,i,i
CCOc1ccc(-c2cc(CCCC(=O)NCc3ccco3)no2)cc1,i,i,i,60,i
c1ccc2cc(CCO[C@H]3CCCCO3)ncc2c1,i,i,55,i,i
C#CCN(C[C@@H]1[C@@H](OC(=O)NC2CCCC2)[C@@H](OC(=O)NC2CCCC2)Cn2c(=O)ccc(=O)n21)S(=O)(=O)c1ccc(C)cc1,i,i,66,i,i
Cc1ccc(-c2cnc3c(Cl)c(C)nn3c2)cc1,i,i,57,i,i
SMILES,LRH-1 inv ag,NCOA1 inh,LGR2 antag,NCOA2 inhibitor,NCOA3 inh
COc1cccc2nc3c(C(=O)NCCN(C)C)cccc3cc12,i,63,i,i,i
Cc1ccc2nc(CSc3nc(C)ccc3C#N)[nH]c2c1,i,i,76,i,i
CC(C)Nc1ncnc2ccc(Br)cc12,i,66,i,i,62
N#C[C@H]1[C@@H](c2ccccc2C2=CCCCC2)[C@H](CO)N1S(=O)(=O)c1ccccc1,nt,nt,i,nt,nt
Cc1ccc(NC2=C/C(=N\S(=O)(=O)c3cccs3)c3ccccc3C2=O)c(C)c1,i,67,nt,nt,70
Nc1ccc2c(c1)C(=O)C(=O)c1ccccc1-2,105,85,nt,94,93
Cc1ccc(N/C=C/C(=O)c2cccs2)cc1,i,i,75,i,i

# Screens from PubChem BioAssay.
